SMILES strings stand for the structures. Records with an inconclusive call do not appear. Active and inactive are the calls of the source. The calls were made as follows, unless noted: active = hit-call score of the fitted dose curve at least 0.9, where 1 is the maximum; inconclusive = response in the unintended direction; inactive = score below 0.9.

From PubChem BioAssay (EPA / NIEHS) come the findings set out here.

Assay [1] addresses PGR (gene 5241) (UniProt P06401). As to the kind of experiment: TOX21_PR_BLA_Followup_Antagonist_ratio: Tox21 HEK293 Progesterone Receptor (PR) Antagonism Beta-lactamase Follow-Up Assay, Ratio (AID 2283934). In outline:
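PR-UAS-bla HEK293T cells, 3,000/well in 2% charcoal-stripped FBS, given compound plus 1nM R5020 agonist for 16 hr at 37C. Beta-lactamase FRET substrate 2 hours, ratio cleaved/uncleaved fluorescence; viability by CellTiter-Glo in same wells.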

Assay [2] can be described thus: TOX21_PR_BLA_Followup_Agonist_viability: Viability Assessment in the Tox21 HEK293 Progesterone Receptor (PR) Agonism Beta-lactamase Follow-Up Assay (AID 2283935).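 Also: signal loss means lower viability so actives are cytotoxic.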 In outline:
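PR-UAS-bla HEK293T cells in 2% charcoal-stripped FBS medium, plated 6 hr before compound addition, exposed 16 hr at 37C. Viability read by CellTiter-Glo ATP luminescence after 30 min at room temperature, in the same wells as the beta-lactamase readout.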

The nature of assay [3]: CEETOX_H295R_OHPREG_noMTC: CeeTox H295R High-throughput Steroidogenesis Assay for OH-Pregnenolone (OHPREG), maximum tolerated concentration (MTC) filtered results only (AID 2283912; active = hit-call score of the fitted dose curve at least 0.9, where 1 is the maximum; inactive = score below 0.9). The following applies: actives raise or lower the signal. The procedure, abridged:
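H295R human adrenal cells, forskolin-prestimulated (10 uM, 48 h), then exposed to test chemical in 0.1% DMSO for 48 h. 17alpha-hydroxypregnenolone in medium measured by HPLC-MS/MS after MTBE extraction; bidirectional fit versus DMSO, concentrations not MTC-filtered.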

Assay [4] in a line: CEETOX_H295R_OHPROG_noMTC: CeeTox H295R High-throughput Steroidogenesis Assay for OH-Progesterone (OHPROG), maximum tolerated concentration (MTC) filtered results only (AID 2283914; active = hit-call score of the fitted dose curve at least 0.9, where 1 is the maximum; inactive = score below 0.9). The following applies: actives raise or lower the signal. The procedure, abridged:
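H295R human adrenal cells prestimulated 48 h with 10 uM forskolin, then exposed 48 h to test chemical (0.1% DMSO final). Medium 17alpha-hydroxyprogesterone extracted with MTBE, quantified by HPLC-MS/MS; bidirectional fit versus DMSO, concentrations not MTC-filtered.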

Assay [5] in a line: CEETOX_H295R_ANDR_noMTC: CeeTox H295R High-throughput Steroidogenesis Assay for Androstenedione (ANDR), maximum tolerated concentration (MTC) filtered results only (AID 2283915; active = hit-call score of the fitted dose curve at least 0.9, where 1 is the maximum; inactive = score below 0.9). The following applies: actives raise or lower the signal. In outline: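 H295R cells, passage 10 or below, prestimulated 48 h with 10 uM forskolin, then exposed 48 h to chemical in 0.1% DMSO. Medium androstenedione extracted with MTBE, quantified by HPLC-MS/MS; concentrations not MTC-filtered; bidirectional fit versus DMSO.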

The nature of assay [6]: CEETOX_H295R_ESTRADIOL_noMTC: CeeTox H295R High-throughput Steroidogenesis Assay for Estradiol, maximum tolerated concentration (MTC) filtered results only (AID 2283919; active = hit-call score of the fitted dose curve at least 0.9, where 1 is the maximum; inactive = score below 0.9). The settings on record: actives raise or lower the signal. The procedure, abridged:
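H295R human adrenal cells pre-stimulated 48 h with 10 uM forskolin, then exposed 48 h to chemical (0.1% DMSO final). Estradiol in medium measured by HPLC-MS/MS after MTBE extraction and dansyl derivatization; bidirectional fit versus DMSO, concentrations not MTT-filtered.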

Assay [7] is described as follows: CEETOX_H295R_PROG_noMTC: CeeTox H295R High-throughput Steroidogenesis Assay for Progesterone (PROG), maximum tolerated concentration (MTC) filtered results only (AID 2283920; active = hit-call score of the fitted dose curve at least 0.9, where 1 is the maximum; inactive = score below 0.9). The settings on record: actives raise or lower the signal. In outline: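 H295R human adrenal cells were prestimulated 48 h with 10 uM forskolin, then exposed 48 h to test chemical (0.1% DMSO final). Progesterone in medium was quantified by HPLC-MS/MS; bidirectional fitting versus DMSO, concentrations not MTC-filtered.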

Assay [8] in a line: CEETOX_H295R_ESTRONE_noMTC: CeeTox H295R High-throughput Steroidogenesis Assay for Estrone, maximum tolerated concentration (MTC) filtered results only (AID 2283921; active = hit-call score of the fitted dose curve at least 0.9, where 1 is the maximum; inactive = score below 0.9). The settings on record: actives raise or lower the signal. In outline: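 H295R cells prestimulated 48 h with 10 uM forskolin, then exposed 48 h to chemical in 0.1% DMSO; medium estrone measured by HPLC-MS/MS after MTBE extraction and dansyl derivatization, fitted bidirectionally versus DMSO without MTT-based MTC filtering.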

Assay [9] is described as follows: CEETOX_H295R_TESTO_noMTC: CeeTox H295R High-throughput Steroidogenesis Assay for Testosterone (TESTO), maximum tolerated concentration (MTC) filtered results only (AID 2283924; active = hit-call score of the fitted dose curve at least 0.9, where 1 is the maximum; inactive = score below 0.9). The settings on record: actives raise or lower the signal. The procedure, abridged:
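H295R cells prestimulated 48 h with 10 uM forskolin, then exposed 48 h to chemicals in 0.1% DMSO final. Testosterone in medium quantified by MTBE extraction and HPLC-MS/MS; bidirectional fit versus DMSO, concentrations […] filtered by MTT-based maximum tolerated concentration.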

Assay [10] concerns the target PGR (gene 5241) (UniProt P06401). As to the kind of experiment: TOX21_PR_BLA_Followup_Agonist_ratio: Tox21 HEK293 Progesterone Receptor (PR) Agonism Beta-lactamase Follow-Up Assay, Ratio (AID 2283933). The procedure, abridged:
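PR-UAS-bla HEK293T cells in medium with 2% charcoal-stripped FBS were dosed after 6 h plating and incubated 16 h at 37C. LiveBLAzer FRET substrate was added for 2 h at room temperature. Cleaved/uncleaved substrate ratio fitted against DMSO; CellTiter-Glo viability run in the same wells.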

Chain of PGR (gene 5241) (P06401 whole entry, looked up): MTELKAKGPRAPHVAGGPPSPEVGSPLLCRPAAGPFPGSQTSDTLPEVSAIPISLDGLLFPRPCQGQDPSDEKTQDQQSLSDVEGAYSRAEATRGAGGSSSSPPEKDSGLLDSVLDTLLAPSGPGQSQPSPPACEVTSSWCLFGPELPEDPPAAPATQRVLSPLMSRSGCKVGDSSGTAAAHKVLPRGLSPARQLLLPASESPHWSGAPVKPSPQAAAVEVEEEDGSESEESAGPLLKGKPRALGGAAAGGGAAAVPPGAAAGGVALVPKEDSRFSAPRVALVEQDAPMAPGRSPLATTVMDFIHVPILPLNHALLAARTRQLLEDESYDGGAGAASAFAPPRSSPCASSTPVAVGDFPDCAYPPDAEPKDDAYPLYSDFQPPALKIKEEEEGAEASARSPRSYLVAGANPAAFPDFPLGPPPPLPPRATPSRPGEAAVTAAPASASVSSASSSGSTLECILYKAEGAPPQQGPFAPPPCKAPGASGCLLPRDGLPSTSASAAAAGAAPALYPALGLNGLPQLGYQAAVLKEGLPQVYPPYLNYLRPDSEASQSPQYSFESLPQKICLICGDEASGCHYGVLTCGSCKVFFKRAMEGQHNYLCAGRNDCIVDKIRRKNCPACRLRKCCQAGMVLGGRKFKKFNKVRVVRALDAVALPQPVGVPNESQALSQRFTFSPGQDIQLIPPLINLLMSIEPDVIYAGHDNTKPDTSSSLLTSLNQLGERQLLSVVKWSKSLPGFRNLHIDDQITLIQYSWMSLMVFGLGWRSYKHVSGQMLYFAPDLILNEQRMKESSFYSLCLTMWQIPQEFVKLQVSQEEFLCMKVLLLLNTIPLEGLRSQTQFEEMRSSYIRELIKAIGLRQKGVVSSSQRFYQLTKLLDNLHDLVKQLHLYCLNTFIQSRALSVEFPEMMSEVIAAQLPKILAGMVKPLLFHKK

As to `CCN(CC)C(=O)C(C)Oc1cccc2ccccc12` (centres undefined), the half-maximal activity concentration (AC50) in the assay with PGR (gene 5241) [1] is 28.4 µM (active). For the same compound, the compound was called inactive in [2].
Regarding `COC(=O)c1c(C(F)F)nc(C(F)(F)F)c(C2=NCCS2)c1CC(C)C`, the compound was classed as inactive in assay [3], in assay [5], in assay [6], in assay [8] and in assay [9]. The half-maximal activity concentration (AC50) in assay [4] is 7.98 µM (active); in assay [7] it was 13.8 µM (active).
Take `N#Cc1c[nH]cc1-c1cccc2c1OC(F)(F)O2`: in the assay with PGR (gene 5241) [1], the AC50 is 2.42 µM (active). For the same compound, in assay [2], the outcome was inactive.
On to `CC1(C)CCC(=Cc2ccc(Cl)cc2)C1(O)Cn1cncn1` (centres undefined), for which the outcome (with PGR (gene 5241) [10]; in the assay with PGR (gene 5241) [1]; in [2]) was inactive.
